Experiment [1] can be described thus: compound effects on lung adenocarcinoma cell viability – A549, calcein-AM fluorescence, 48 h, basal, profiling panel (AID 1162). As to conditions: higher = more signal.
Experiment [2] is described as follows: compound effects on differentiated 3T3-L1 adipocyte viability – cell-based, 3T3-L1 adipocytes, calcein-AM fluorescence, 48 h, basal, profiling panel (AID 1163). To be noted: 3T3-L1 adipocytes viability, higher = more signal.
Experiment [3] in a line: compound effects on hepatocellular carcinoma cell viability – HepG2, calcein-AM fluorescence, 48 h, basal, profiling panel (AID 1164). To be noted: higher = more signal.
Experiment [4] can be described thus: compound effects on multiple myeloma cell viability – MM1S, calcein-AM fluorescence, 48 h, basal, profiling panel (AID 1165). As to conditions: higher = more signal.
Experiment [5] is described as follows: calcein-AM signal in unstimulated myeloma cells – cell-based, calcein-AM fluorescence, 48 h, PK04 Diversity Set, profiling panel (AID 1166).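 Note: cells grown under basal conditions without added stimulus.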 To be noted: RPMI8226 myeloma viability, higher = more signal.
Experiment [6] is described as follows: JC-1 mitochondrial signal, unstimulated HepG2 cells – cell-based, JC-1 fluorescence, 24 h, 100 nL compound, profiling panel (AID 1167). As to conditions: HepG2 mitochondrial potential, higher = more signal.
Experiment [7] is described as follows: JC-1 mitochondrial signal, unstimulated adipocytes – cell-based, JC-1 fluorescence, 3T3-L1 adipocytes, 24 h, 100 nL compound, profiling panel (AID 1168). As to conditions: JC-1 mitochondrial fluorescence, higher = more signal, called active from +8 up or from −8 down.
Experiment [8] is described as follows: JC-1 mitochondrial signal, unstimulated myeloma cells – cell-based, JC-1 fluorescence, RPMI8226, 24 h, 100 nL compound, profiling panel (AID 1169). To be noted: JC-1 mitochondrial potential fluorescence, higher = more signal.
A short description of experiment [9]: JC-1 mitochondrial signal, unstimulated MM1S myeloma – cell-based, JC-1 fluorescence, 24 h, 100 nL compound, profiling panel (AID 1170). To be noted: MM1S mitochondrial potential, higher = more signal.
Experiment [10] can be described thus: resazurin metabolic signal in A549 cells – cell-based, resazurin fluorescence, 24 h, PK04 Diversity Set, profiling panel (AID 1171). As to conditions: A549 viability, higher = more signal, called active from +8 up or from −8 down. In general terms: Alamar Blue is a resazurin reagent that responds to reducing activity.

Activity calls are given as the source filed them.
Note: test concentration not given here.

For the compound `Cc1ccc(N2C(=O)c3ccccc3[C@@H](C(=O)NCC(C)C)[C@@H]2c2ccc(CO)cc2)nc1`, the z-score in experiment [1] was 0.593; in experiment [2], -0.136; in experiment [3], 0.558; in [4] it was -0.0617; in [5] it was 0.662; in experiment [6], 2.02. Moreover, the z-score in experiment [7] is 1.09 (inactive); in experiment [8], -0.482; in experiment [9] it was 0.133; in experiment [10], -0.613 (inactive).

In the case of `CN(C)CCCC[C@@H]1NC(=O)[C@H]2C[C@@H](C(=O)NCCCCCNC(=O)CS)[C@@H](c3ccc(O)cc3)N2C1=O`, the z-score is -0.294 in experiment [1]; -0.478 in experiment [2]; -0.0888 in experiment [3]; 0.201 in [4]; -0.285 in experiment [5]; 1.68 in [6]. In addition, the z-score in [7] is -0.143 (inactive); in [8] it was -0.319; in experiment [9] it was 0.543; in experiment [10] it was -0.358 (inactive).

On to `O=C1OCC=C[C@H]2OC34C=CCN(c5ccc6ccccc6c5)C(=O)[C@H]3N(CCO)C(=O)[C@@H]4[C@@H]12` (stereo not given in full), for which the z-score in experiment [1] was 0.594; in experiment [2] it was -0.355; in experiment [3], 0.379; in experiment [4], -0.102; in experiment [5] it was -0.29; in [6], -0.542. Moreover, the z-score is -0.252 (inactive) in [7], 1.02 in experiment [8], -0.161 in [9] and -0.0805 (inactive) in experiment [10].

Regarding `O=C1NC(=O)C2C1C=CC(C(O)c1cccs1)N2Nc1ccccn1` (stereo not given), the z-score is 1.74 in experiment [1]; -0.508 in [2]; 0.714 in experiment [3]; 0.119 in experiment [4]; 1.13 in experiment [5]; 0.674 in [6]. The z-score is 0.112 (inactive) in [7], 0.268 in experiment [8], 0.0729 in experiment [9] and -1.06 (inactive) in experiment [10].

On to `O=C(NCC(F)(F)F)[C@@H]1c2ccccc2C(=O)N(Cc2ccccc2)[C@H]1c1ccc(CO)cc1`, for which the z-score in experiment [1] was 1.73; in experiment [2] it was 0.402; in experiment [3], 1.34; in [4] it was 0.356; in [5], -0.407; in [6], 2.14. The z-score in experiment [7] was 1.2 (inactive); in [8], 0.0511; in experiment [9] it was -0.657; in experiment [10], 0.176 (inactive).

Take `C=CCC(OC(C)=O)[C@@H]1[C@@H](N(Cc2ccc(-c3ccccc3)cc2)C(=O)c2ccc(C)cc2)c2cc(OCCCO)ccc2N1C(=O)Cc1ccc(OC)cc1` (stereo not given in full): the z-score in experiment [1] was 0.837; in experiment [2] it was 0.705; in experiment [3], 2.23; in experiment [4], 0.711; in experiment [5], 0.815; in experiment [6], 4.08. The z-score in experiment [7] is -0.172 (inactive); in experiment [8], 0.768; in [9], -0.496; in experiment [10] it was 0.267 (inactive).

For the compound `CC(C)N1C(=O)c2ccccc2[C@](C)(C(=O)NCCCN(C)C)[C@@H]1c1ccc(CO)cc1`, the z-score is 0.415 in experiment [1]; 0.302 in experiment [2]; 0.446 in experiment [3]; -0.0937 in experiment [4]; -0.384 in [5]; 0.861 in [6]. The z-score in experiment [7] was -0.253 (inactive); in experiment [8] it was -0.13; in experiment [9], 0.413; in experiment [10], 0.565 (inactive).

Turning to `COCCOC(=O)N1C(=O)[C@@]2(c3cc(C#Cc4ccc(OC)cc4)ccc31)[C@H](c1ccc(O)cc1)N1[C@H](c3ccccc3)[C@H](c3ccccc3)OC(=O)[C@H]1[C@@H]2C(=O)N1CCN(c2ncccn2)CC1`, the z-score is -0.514 in experiment [1]; 0.546 in experiment [2]; -0.0225 in experiment [3]; -0.305 in experiment [4]; -1.12 in [5]; -0.445 in experiment [6]. In addition, the z-score was 2.33 (inactive) in experiment [7], -0.525 in experiment [8], -0.339 in [9] and 0.484 (inactive) in [10].

Turning to `CCCCN1CC=CC23O[C@@H]4/C=C\CCCOC(=O)C4[C@H]2C(=O)N(C(C)CO)[C@@H]3C1=O` (stereo not given in full), the z-score was -0.455 in experiment [1]; -0.455 in [2]; -0.564 in experiment [3]; 0.35 in experiment [4]; 1.4 in [5]; 0.698 in [6]. For the same compound, the z-score in experiment [7] was 0.0147 (inactive); in experiment [8], -0.546; in experiment [9], -1.11; in [10] it was -0.249 (inactive).

In the case of `CC(=O)NCCCC[C@@H]1NC(=O)[C@@H]2C[C@H](C(=O)NCCCCCC[N+](C)(C)C)[C@H](c3cccc(OCCO)c3)N2C1=O`, the z-score was -0.339 in experiment [1]; -0.547 in [2]; -0.231 in experiment [3]; -0.241 in experiment [4]; 0.397 in [5]; -1.51 in experiment [6]. Besides, the z-score was -0.0349 (inactive) in experiment [7], 0.226 in experiment [8], -0.12 in [9] and 0.481 (inactive) in [10].

`COc1c(C)cc(-c2cc3c(c(-c4ccccc4)n2)[Si](C(C)C)(C(C)C)O[C@H]3c2ccccc2)cc1C`: the z-score in [1] was -0.77; in experiment [2] it was -0.11; in [3] it was -0.0094; in experiment [4] it was -0.521; in experiment [5] it was -1.98; in experiment [6] it was -1.21. Further, the z-score in experiment [7] was -1 (inactive); in [8], -0.016; in experiment [9] it was -0.198; in experiment [10], -0.0824 (inactive).

Take `CCOC(=O)C[C@H]1[C@H](OC(=O)c2cc3ccccc3oc2=O)[C@@H](NC(=O)c2ccc3ccccc3c2)c2cc(OCCCO)ccc2N1C(=O)c1ccccc1`: the z-score in experiment [1] was 0.659; in experiment [2], 2.7; in experiment [3] it was 0.582; in [4], 0.0168; in experiment [5], -0.608; in experiment [6] it was -1.3. Besides, the z-score is 0.571 (inactive) in experiment [7], 0.416 in experiment [8], 0.755 in [9] and -1.01 (inactive) in experiment [10].

On to `COCCOC(=O)N1C(=O)[C@@]2(c3cc(C#Cc4ccc(OC)cc4)ccc31)[C@H](C(N)=O)[C@H]1C(=O)O[C@H](c3ccccc3)[C@H](c3ccccc3)N1[C@@H]2c1ccc(O)cc1`, for which the z-score in [1] is 0.363; in experiment [2], 0.632; in [3] it was -0.905; in experiment [4], 0.152; in [5] it was -2.22; in [6], -0.933. In addition, the z-score in experiment [7] was 0.454 (inactive); in experiment [8], -0.677; in [9], -0.317; in experiment [10], 0.179 (inactive).

With `C#C[C@H]1Oc2ccccc2S(=O)(=O)N2CCC[C@@H]12`, the z-score in [1] is -0.308; in experiment [2] it was -0.401; in [3], -1.19; in experiment [4], 0.132; in experiment [5], -0.446; in [6] it was -0.777. The z-score was -0.275 (inactive) in experiment [7], -0.18 in experiment [8], -0.116 in experiment [9] and -0.424 (inactive) in experiment [10].

Consider `CC(c1ccccc1)C(O)C1C=CC2C(=O)N(c3ccccc3)C(=O)C2N1Nc1ccccc1F` (stereo not given), for which the z-score in experiment [1] is -0.221; in experiment [2], -0.146; in experiment [3], -0.77; in experiment [4], 0.214; in experiment [5] it was -0.975; in experiment [6], -1.13. Besides, the z-score in experiment [7] was -0.994 (inactive); in [8], 0.387; in experiment [9], -0.289; in experiment [10], 0.959 (inactive).

The values above are taken from PubChem BioAssay.
